From PubChem
HT1080 IDH1KD tx: qHTS for induction of synthetic lethality in tumor cells producing 2HG: qHTS for the HT-1080-IDH1KD cell line; HT-1080 IDH1 knockdown viability, ATP luminescence, 48 h; Potency, µM (titrated, usually from 46.1 µM), for inactives: at the top dose activity, negative = toxicity, actives largely listed as cytotoxic; 2% of 360,000 active;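 also: potency is read from the fitted curve at half-maximal effect; 0% = DMSO wells and -100% = cell-free medium wells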
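IDH1KD HT-1080 cells, 750/well, RPMI + 5% FBS; compound pinned after 2 h settling; 48 h, 37 °C; CellTiter-Glo luminescence; % activity normalised to DMSO and no-cell wells; curves fitted, classed by r2 and efficacy.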
DT40 TDP1 no CPT: qHTS for Inhibitors of human tyrosyl-DNA phosphodiesterase 1 (TDP1): qHTS in cells in absence of CPT | AID 686978, 2013 | 15% of 420,000 active | DT40 Tdp1-/- hTDP1 cells, no CPT, ATP luminescence, 48 h | Potency, µM (doses to about 46.2 µM), for inactives: at the top dose activity change, negative = growth inhibition, most hits filed as inhibitors; also: potency is read from the fitted curve at half-maximal effect; nearly all actives have a fitted effect of over 55% in size
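Compound effects on proliferation are scored in DT40 Tdp1-/-;hTDP1 cells in the absence of CPT. ATP levels (CellTiter-Glo luminescence) are recorded after a ≥48 hr, 37 °C incubation.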
HT1080NT lethal: qHTS for induction of synthetic lethality in tumor cells producing 2HG: qHTS for the HT-1080-NT fibrosarcoma cell line | 1.6% of 360,000 active | HT-1080-NT fibrosarcoma viability, CellTiter-Glo ATP luminescence, 48 h | Potency, µM (highest dose often 46.1 µM), for inactives: at the highest dose activity, negative = less viability, most hits filed as cytotoxic;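 also: NT is the 2HG producing partner of a matched IDH1 knockdown line; potency is read from the fitted curve at half-maximal effect; 0% = DMSO-treated cells and -100% = media-only wells without cells; nearly all actives have a fitted effect of over 55% in size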
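A 48-hour cytotoxicity screen used HT-1080-NT cells plated 2 hours before compound delivery. ATP-based CellTiter-Glo luminescence measured viability, normalized to DMSO and no-cell controls.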
IL1B secr inh: qHTS for Inhibitors of Inflammasome Signaling: IL-1-beta AlphaLISA Primary Screen. THP-1 LPS/ATP IL-1B secretion, AlphaLISA, 16 h; stronger effect = lower value. activity change, % at 57.5 µM. 4.7% of 360,000 active. AID 743279, 2014; in the data active = activity change below about -50%; inconclusive = mostly about -30% to -49%
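Secreted IL-1B measured by AlphaLISA bead assay after 16 h compound exposure of THP-1 cells; compounds (final up to 57.5 uM) added 1 h before LPS (250 ng/mL) and ATP (1.25 mM) stimulation; lower signal means less secretion.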
TDP1 cell CPT: qHTS for Inhibitors of human tyrosyl-DNA phosphodiesterase 1 (TDP1): qHTS in cells in presence of CPT; chicken DT40 Tdp1-/-;hTDP1 cells + 20 nM CPT, ATP luminescence, 48 h; Potency, µM (highest dose often 46.2 µM), inactives show top-dose activity change, negative = growth inhibition, usual class: inhibitors; 12% of 420,000 active; AID 686979, 2013; also: potency is read from the fitted curve at half-maximal effect; nearly all actives have a fitted effect of over 55% in size
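Chicken DT40 Tdp1-/- cells stably complemented with human TDP1 were seeded at 400 cells/well in medium containing 20 nM camptothecin, exposed to pin-transferred compounds, and grown at 37 °C for at least 48 hr. Viability was read as ATP luminescence.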
* = called active by the depositor; ? = inconclusive; nt = no result given; ! = not confirmed by another sample. The list is not random: actives were taken first. Their share in the collection is about 19%. Unless noted, calls follow the shape of the dose curve; as a rule, active = well fitted curve in the direction sought with a large enough effect; inconclusive = small, poorly fitted or top-dose-only effect, or another doubt; inactive = no such curve, though single readings can be large; an effect the other way counts as inactive or inconclusive. Unless noted, % is scaled to controls: 0 for no effect and ±100 for the full control effect.

SMILES	HT1080 IDH1KD tx	DT40 TDP1 no CPT	HT1080NT lethal	IL1B secr inh	TDP1 cell CPT
Cc1ccc(S(=O)(=O)NCC2CCC(C(=O)NCc3cccnc3)CC2)cc1 (configuration not stated)	14%	?	8%	19	-37%
CN(C)CCCN(C(=O)c1ccc(S(=O)(=O)N(C)C)cc1)c1nc2cc3c(cc2s1)OCO3	-12%	?	-18%	-24	?
COc1cccc(OC)c1C(=O)Nc1cccc(-c2nc3ccccc3[nH]2)c1	-9%	18µM*	-5%	0	?
Cc1cccc(Cn2c(O)c(N=NC(=S)Nc3ccccc3F)c3ccccc32)c1	0%	7.3µM*	-1%	-7	7.3µM*
COc1ccc(C(=O)Oc2c(Sc3ccc(C)cc3)c(C)nn2C(C)(C)C)cc1OC	nt	21µM*	nt	nt	?
Cc1ccc(NC(=O)N2CCN(c3nnc(C)c4c(C)n(-c5ccc(Cl)cc5)nc34)CC2)c(C)c1	nt	-17%	nt	nt	1%
NC(=O)CN1C(=O)C2C3c4ccccc4C(c4ccccc43)C2C1=O (configuration not stated)	-5%	-29%	-3%	21	-6%
CC1CN(C(=O)N2CCC(C(=O)NCCCc3ccccc3)CC2)c2cc(Cl)ccc2O1 (configuration not stated)	nt	13µM*	nt	nt	18µM*
O=C(COC(=O)C12CC3CC(CC(Br)(C3)C1)C2)Nc1ccc2[nH]c(=O)[nH]c2c1	-2%	-1%	-2%	12	-3%
O=C(Nc1cccc(-c2cn3ccccc3n2)c1)c1cccc(Cl)c1	?	18µM*	?	-104*	?
CCC1=Nc2cc(C(=O)NCCCN3CCOCC3)ccc2Sc2ccccc21	?	-3%	-26%	4	-17%
Cc1cc2c(cc1C)C(c1cccc(F)c1)CC(=O)N2 (configuration not stated)	-22%	16µM*	-17%	44	?
CCN(CC)CCN(C(=O)c1ccc(S(=O)(=O)N(CC)c2ccccc2)cc1)c1nc2c(OC)ccc(OC)c2s1	17%	?	1%	4	?
COc1ccccc1N1CCN(C(=O)c2ccc(Cl)c(S(=O)(=O)NCc3ccco3)c2)CC1	7.1µM*	5µM*	8.9µM*	-6	5.6µM*
O=C(CSCc1ccccc1Br)N/N=C/c1ccc(OCC(=O)N2CCCCC2)cc1	10%	2.9µM*	8%	0	-7%
CC(=O)Nc1cccc(OCC(O)Cn2c(C)nc3ccccc32)c1 (configuration not stated)	8%	16µM*	-19%	9	?
Cc1ccc(CN2CCN(Cc3ccc4cc(F)ccc4n3)CC2CCO)o1 (configuration not stated)	17%	-12%	23%	8	-1%
O=C(O)c1cccc(S(=O)(=O)NCC2COc3ccccc3O2)c1 (configuration not stated)	-10%	-8%	-2%	-9	-15%
CCOc1ccc(OCC)c(NS(=O)(=O)c2cc(-c3cc(C)no3)ccc2C)c1	nt	-12%	nt	nt	-22%
CCOc1cc(C)c(S(=O)(=O)Nc2ccc3cn[nH]c3c2)cc1C	-13%	10µM*	-25%	-70*	18µM*
CN(CCC#N)C(=O)CSc1nnc(-c2c[nH]c3ccccc23)o1	5%	1%	6%	-9	1%
CC(C)(c1ccc(O)c([N+](=O)[O-])c1)c1ccc(O)c([N+](=O)[O-])c1	-16%	-6%	-6%	38	4%
CCOc1ccc(CNS(=O)(=O)c2ccc3c(c2)CCCN3C(C)=O)cc1OC	nt	18µM*	nt	nt	?
COc1ccc(-c2coc3c(C(=O)Nc4cccc(C(C)=O)c4)cccc23)c(C)c1	?	21µM*	-19%	8	18µM*
COc1cccc(/C=C2\Oc3cc(OCC(=O)N4Cc5ccccc5C[C@H]4C(=O)O)ccc3C2=O)c1	0%	?	2%	14	-29%
SMILES	HT1080 IDH1KD tx	DT40 TDP1 no CPT	HT1080NT lethal	IL1B secr inh	TDP1 cell CPT
CC(C)C[C@@H]1CN=C(N)N1C[C@@H]1CCCN1C[C@@H](C(C)C)N1C[C@@H](Cc2ccccc2)N(CCCC2CCCC2)C1=N	0%	?	6%	?	?
COc1ccc(N2CCN(C(=O)CN(c3ccccc3)S(=O)(=O)c3ccc(OC)cc3)CC2)cc1	-15%	21µM*	0%	5	?
Cc1noc(C)c1-c1nccc(N2CCNCC2)n1	nt	2%	nt	nt	-4%
COC(=O)c1ccccc1NC(=O)CCc1ccccc1	14%	?	12%	12	-6%
CC1CCN(C(=O)COC(=O)c2cc3ccccc3oc2=O)CC1	17%	-28%	18%	-19	6%
OCCNc1nc(N2CCN(c3ccccc3)CC2)nc2ccccc12	-3%	?	-3%	-3	23µM*
COc1ccc(CN(CCN)C2CC(C)N(C)CC2C)cc1 (configuration not stated)	-3%	-3%	-1%	-22	-15%
COc1cc(-c2noc(-c3ccc(NCC4CCCO4)c([N+](=O)[O-])c3)n2)cc(OC)c1OC (configuration not stated)	nt	3.7µM*	nt	nt	7.3µM*
CC(C)CCN(C(=O)Nc1ccccc1)C(C)c1cccs1 (configuration not stated)	?	18µM*	-18%	-6	21µM*
COc1ccc(N[C@@H]2CCN3C(=O)c4ccccc4[C@@H]3C[C@H]2O)cc1	1%	-15%	0%	45	-2%
